Measured values as given in PubChem BioAssay (NCI).
Compounds without any hit were thinned out: in the full panel of roughly 83,000, 20% have a hit.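 The endpoint reported here, percent growth, reads 100 for growth as untreated, 0 for no net growth and -100 for all cells dead.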 Activity calls are given as the source filed them. Rule for the calls: active = growth percent below 10; inactive = the rest.

What was measured:
Experiment in all cases: NCI-60 one-dose screen, 48 h (100 = growth as untreated, 0 = no growth, -100 = all killed)
Settings in all cases: 10 µM
[1] = tested on: SR leukemia
[2] = tested on: RPMI-8226 leukemia
[3] = tested on: OVCAR-8 ovarian
[4] = tested on: OVCAR-5 ovarian
[5] = tested on: OVCAR-4 ovarian
[6] = tested on: SK-OV-3 ovarian
[7] = tested on: IGROV1 ovarian
[8] = tested on: OVCAR-3 ovarian
[9] = tested on: HS 578T breast
[10] = tested on: NCI/ADR-RES ovarian
[11] = tested on: T-47D breast
[12] = tested on: BT-549 breast
[13] = tested on: MDA-MB-435 melanoma
[14] = tested on: SW-620 colon
[15] = tested on: MCF7 breast
[16] = tested on: HCT-116 colon
[17] = tested on: HCC-2998 colon
[18] = tested on: KM12 colon
[19] = tested on: MDA-MB-468 breast

Measured: growth

CN1CCN(Cc2ccc(NC(=O)c3cncc(C#Cc4cnc5ccc(N[C@@H]6CCOC6)nn45)c3)cc2C(F)(F)F)CC1
active: [1] -18.5% | [2] -24.1% | [3] -96.2% | [4] -91.6% | [5] -66.3% | [6] -83.1% | [7] -91.6% | [8] -90.3% | [9] -41% | [10] -77.5% | [11] -63.2% | [12] -71.3% | [13] -87.6% | [14] -41.9% | [15] -88.1% | [16] -63.9% | [17] -99.7% | [18] -90.7% | [19] -96.2%

COc1ccc2[nH]cc(/C=N/Nc3cccc(Cl)n3)c2c1
inactive: [1] 17.1% | [3] 57.9% | [4] 77.4% | [5] 59.8% | [6] 91.4% | [8] 17.4% | [9] 49.9% | [10] 22.2% | [11] 31.5% | [12] 12.1% | [13] 44.7% | [14] 79.7% | [15] 31.9% | [16] 37.3% | [17] 39.7% | [18] 21.3%
active: [2] -0.856% | [7] 5.42% | [19] -13.2%

Cc1ccc(/C=C/C(=O)c2ccc(NC(=O)CSc3nnc(-c4c[nH]c5ccccc45)n3-c3ccccc3)cc2)cc1
active: [2] 4.29% | [15] 8.55% | [16] -40.2%
inactive: [1] 72.4% | [3] 96.4% | [4] 103% | [5] 85.2% | [6] 106% | [7] 93.1% | [8] 83.2% | [9] 83.8% | [10] 93.6% | [11] 54.2% | [12] 95.7% | [13] 72.8% | [14] 90.1% | [17] 83.8% | [18] 78.7% | [19] 85.7%

C/C(=N\NC(N)=S)c1ccc(Nc2nc(SC(C)C)nc(-c3ccccc3)c2C#N)cc1
inactive: [1] 79.9% | [2] 72.3% | [3] 30.5% | [4] 75.6% | [5] 57.7% | [6] 90% | [7] 81.3% | [8] 67.3% | [9] 18.7% | [10] 61.6% | [11] 57.3% | [12] 28.5% | [13] 82.6% | [14] 85.8% | [15] 64.2% | [16] 57.5% | [17] 59.2% | [18] 75.7% | [19] 28.2%

O=c1[nH]c2ccccc2cc1CSc1ccc(Nc2nccc(-c3ccc(Cl)cc3)n2)cc1
inactive: [1] 59.2% | [2] 21.2% | [7] 11% | [17] 14.6% | [18] 23%
active: [3] -52.9% | [4] -19.5% | [5] -76.8% | [6] -15.1% | [8] -73.9% | [9] -22.1% | [10] -39% | [11] -10.3% | [12] -5.03% | [13] 9.58% | [14] 2.67% | [15] -5.81% | [16] -38.6% | [19] -67.5%

O=C(CNc1nc(-c2ccccc2)cs1)Nc1ccc(Cl)cc1
active: [1] -18.7% | [2] 2.96% | [3] -28.8% | [4] -95.4% | [5] -33.8% | [6] -82.9% | [7] -78.6% | [8] -36.6% | [9] -3.04% | [10] -30.3% | [11] -34.6% | [12] -54.5% | [13] -58.5% | [14] -68.5% | [15] -85.5% | [16] -41.2% | [17] -94.6% | [18] -83.8% | [19] -81.2%

COc1cc2c3c(n(CCCn4ccnc4)c(=O)c2cc1OC)-c1nc2c(cc1C3=O)OCO2
active: [15] 7.42% | [19] -29.8%
inactive: [1] 13.8% | [2] 44.3% | [3] 43.6% | [4] 57.2% | [5] 80.9% | [6] 18.3% | [7] 56% | [8] 48.5% | [9] 119% | [10] 84.2% | [11] 21.8% | [12] 29.6% | [13] 52.2% | [14] 37% | [16] 30.4% | [17] 72.2% | [18] 59.6%

O=C(Nc1ccc(Cl)c([N+](=O)[O-])c1)Nc1ccc(Cl)c([N+](=O)[O-])c1
inactive: [1] 12.4% | [3] 20.7% | [4] 49.8% | [5] 23.2% | [6] 79.4% | [7] 15.3% | [9] 45.1% | [13] 13.3% | [14] 18.7% | [17] 12.7%
active: [2] -20.5% | [8] 9.61% | [10] 6.5% | [11] 1.86% | [12] -11.6% | [15] -5.85% | [16] 9.36% | [18] 5.87% | [19] -27.2%
